Experimental data published in PubChem BioAssay (EPA / NIEHS).
Where “and” joins values, the source holds several entries; their conditions need not be identical. Identical values can stand only once. Where a structure was tested more than once in an assay, its records may differ in their call. Calls of active or inactive are those of the source. How the source made its calls: active means hit-call score of the fitted dose curve at least 0.9, where 1 is the maximum; inactive means score below 0.9.

Each compound was assayed against Heat shock factor protein 1 (Homo sapiens) (UniProt Q00613) (assay: ATG_HSE_CIS: Attagene CIS-FACTORIAL HepG2 Assay for human Heat Shock Transcription Factor 1 (HSE) (AID 2282953)). Conditions: HepG2 HSE cis-reporter, Attagene RNA transcription; actives raise or lower the signal.
Description: ATG_CIS is a cell-based, multiplexed-readout assay that uses HepG2, a human liver cell line, with measurements taken at 24 hours after chemical dosing in a 24-well plate.ATG_HSE_CIS is one of 52 assay component(s) measured or calculated from the ATG_CIS assay. It is designed to make measurements of mRNA induction, a form of inducible reporter, as detected with fluorescence intensity signals by Reverse transcription polymerase chain reaction (RT-PCR) and Capillary electrophoresis technology.Data from the assay component ATG_HSE_CIS was analyzed into 1 assay endpoint. This assay endpoint, ATG_HSE_CIS, was analyzed with bidirectional fitting relative to DMSO as the negative control and baseline of activity. Using a type of inducible reporter, measures of mRNA for gain or loss-of-signal activity can be used to understand the reporter gene at the transcription factor-level as they relate to the gene HSF1. Furthermore, this assay endpoint can be referred to as a primary readout, because this assay has produced multiple assay endpoints where this one serves a reporter gene function. To generalize the intended target to other relatable targets, this assay endpoint is annotated to the dna binding intended target family, where the subfamily is heat shock protein.
Human liver HepG2 cells are transiently transfected with multiple reporter transcription units (MRTUs) in 6-well plates using FuGene 6 reagent (Roche; 3 ml FuGene/1 mg DNA). The MRTU constructs are regulated by a cis-regulating element (promoter). […] A major difference between the CIS and TRANS system is that in CIS activities of endogenous TFs are measured, whereas the TRANS assay evaluates changes in activities of exogenous, chimeric NR-Gal4 proteins. […] At the end of 24 hour incubation, total RNA was isolated using TriZol reagent (Invitrogen). The isolated RNA is then reverse-transcribed using oligo(dT) primer and Mo-MLV reverse transcriptase (Invitrogen) with DNAse I (Ambion) treatment for 30 min. The one-tenth of the produced cDNA was amplified by PCR using Taq DNA polymerase (Invitrogen) and two reporter sequence-specific primers. The PCR products were fluorescently labeled by primer extension with 6-arboxyfluorescein (6-FAM) 5'-labeled reporter sequence-specific primer (2 min at 95 C, 20 s at 68 C and 10 min at 72 C) and these products were digested with 5U of HpaI (New England Biolabs) for 2h at 37 C. The fragments were purified using Qiaquick PCR columns (Qiagen), analyzed on an ABI 3130xL genetic analyzer (Applied Biosystems) with peak positions identified by using a set of X-rhodamine (ROX)-labeled MapMarker1000 molecular weight standards (BioVentures). The raw capillary electrophoresis data was processed using Attagraph software (Attagene).

Chain of Heat shock factor protein 1 (Homo sapiens) (Q00613 whole entry, looked up): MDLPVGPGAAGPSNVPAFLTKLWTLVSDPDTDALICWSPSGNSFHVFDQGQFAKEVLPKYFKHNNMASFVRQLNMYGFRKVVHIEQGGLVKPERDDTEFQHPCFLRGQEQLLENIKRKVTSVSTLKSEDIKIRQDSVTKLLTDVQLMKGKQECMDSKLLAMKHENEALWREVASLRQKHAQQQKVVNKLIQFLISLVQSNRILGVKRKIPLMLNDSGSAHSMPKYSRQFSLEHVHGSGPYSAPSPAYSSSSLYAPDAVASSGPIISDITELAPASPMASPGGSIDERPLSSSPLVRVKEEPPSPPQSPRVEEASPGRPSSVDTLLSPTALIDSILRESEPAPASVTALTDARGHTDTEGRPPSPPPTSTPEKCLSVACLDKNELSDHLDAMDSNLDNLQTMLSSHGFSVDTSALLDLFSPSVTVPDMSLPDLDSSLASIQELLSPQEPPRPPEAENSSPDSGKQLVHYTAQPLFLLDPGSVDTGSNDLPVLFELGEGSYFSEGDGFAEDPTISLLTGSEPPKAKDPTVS

Row | SMILES | outcome | AC50
1 | CCCCCCCCCCCCN1CCCC1=O | inactive | 
2 | CCOC(=O)CC(O)(CC(=O)OCC)C(=O)OCC | inactive | 
3 | c1ccc2c(c1)ccc1ccccc12 | inactive | 
4 | CCCCC(CC)COC(=O)CCCCC(=O)OCc1ccccc1 (stereo not given) | inactive | 
5 | C[C@@H]1C[C@H]2[C@@H]3CCC4=CC(=O)C=C[C@]4(C)[C@@]3(F)[C@@H](O)C[C@]2(C)[C@@]1(O)C(=O)COP(=O)(O)O | inactive | 
6 | NC(=O)N1C(=O)C(C(=O)c2cc(Cl)cs2)c2cc(F)c(Cl)cc21 (stereo not given) | inactive | 
7 | N#C[C@@H]1CC(F)(F)CN1C(=O)CNC1CC2CCC(C1)N2c1ncccn1 (stereo not given in full) | inactive | 
8 | CCCCCCCCC(=O)O | inactive | 
9 | CC[C@H](C)[C@@H](C(=O)O)n1sc2ccccc2c1=O | inactive | 
10 | CC(C)(C)c1ccc(O)c(C(C)(C)C)c1 | inactive | 
11 | CC(C)CCCCCCOC(=O)CCCCC(=O)OCCCCCCC(C)C | inactive | 
12 | CCCCCCCCCCCCCCCS(=O)(=O)Oc1ccccc1 | inactive | 
13 | c1ccc2cc3c(ccc4ccccc43)cc2c1 | inactive | 120 µM (active)
14 | c1ccc2c(c1)Cc1ccccc1-2 | inactive | 
15 | NC(=O)N(O)[C@@H]1C=C[C@H](Oc2cccc(Oc3ccc(F)cc3)c2)C1 |  | 52.8 µM (active)
16 | CCC(=C(c1ccc(O)cc1)c1ccc(OCCN(C)C)cc1)c1ccccc1 | inactive | 12.1 µM (active) and 12.3 µM (active)
17 | CCc1nn(C2CCCCC2)c2cc(C3(C#N)CCC(C(=O)O)CC3)ccc12 (stereo not given) | inactive | 
18 | CC(C)(C)c1cccc(C(C)(C)C)c1O | inactive | 
19 | OCCC(F)(F)C(F)(F)C(F)(F)C(F)(F)C(F)(F)C(F)(F)C(F)(F)C(F)(F)F |  | 55.7 µM (active) and 234 µM (active)

Row | SMILES | outcome | AC50
20 | O=c1c(-c2ccc(O)cc2)coc2cc(O)ccc12 | inactive | 
21 | CC(=O)NC1(c2cccc(F)c2)CCN(CC[C@@]2(c3ccc(Cl)c(Cl)c3)CN(c3ccccc3)C(=O)CO2)CC1 |  | 51.6 µM (active)
22 | CCC(C)(C)C1CCC(O)CC1 (stereo not given) | inactive | 
23 | FC(F)(I)C(F)(F)C(F)(F)C(F)(F)C(F)(F)C(F)(F)I | inactive | 
24 | O=[N+]([O-])c1ccc(O)cc1 | inactive | 
25 | CCCCCCCCCCCCCC[N+](C)(C)C | inactive | 
26 | Oc1cccc(O)c1 | inactive | 
27 | CCCCC(CC)COC(=O)CCCCC(=O)OCC(CC)CCCC (stereo not given) | inactive | 
28 | CCCCCCC(=O)O | inactive | 
29 | Cc1ccc(S(=O)(=O)O)c(C)c1 | inactive | 
30 | CCCCCCCC(=O)O | inactive | 
31 | CCCOC(=O)c1ccc(O)cc1 | inactive | 
32 | ClC1=C(Cl)C(Cl)(Cl)C(Cl)=C1Cl |  | 8.88 µM (active) and 5.39 µM (active)
33 | CN1CCN(c2ccccc2/C=C2\SCCN(c3ccc(Cl)c(Cl)c3)C2=O)CC1 | inactive | 
34 | CC[C@H](c1ccc(O)cc1)[C@@H](CC)c1ccc(O)cc1 | inactive | 
35 | O=C(O)Cc1cc(I)c(Oc2cc(I)c(O)c(I)c2)c(I)c1 |  | 40.5 µM (active) and 44.9 µM (active)
36 | CCN(CC)CCNc1ccc(CNC=O)c2sc3ccc(OC)cc3c(=O)c12 |  | 1.85 µM (active)
37 | O=C(/C=C/c1ccc(O)cc1)CC(=O)/C=C/c1ccc(O)cc1 |  | 20.3 µM (active)
38 | CCCOc1sc(C(=O)N2CCC(c3cc(CN)ccc3F)CC2)c(C)c1Br | inactive | 
